Pf growth 48h: P. falciparum growth inhibition at 48 hours (one generation) | 5.9% of 310,000 active | Potency, µM (top dose mostly 28.7 µM), inactives show top-dose activity change, negative = inhibition, usual class: inhibitors | P. falciparum luciferase growth in erythrocytes, 48 h; note: % is set by controls: 0 for no effect and ±100 for the full control effect
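Read-out is firefly luciferase luminescence from an integrated reporter in P. falciparum, so falling signal marks reduced parasite growth. Infected erythrocytes were at 2% hematocrit and 0.1% parasitemia (final) in Albumax-supplemented RPMI 1640.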
SARS PLpro yeast: inhibitors of SARS-CoV papain-like protease in yeast | Potency, µM (highest dose often 32.9 µM), for inactives: at the highest dose activity, positive = growth rescue, hits mostly activators | 0.19% of 330,000 active | AID 485353 | S. cerevisiae expressing SARS-CoV PLpro, growth rescue; calls by dose curve; note: 0% is about no effect; nearly all actives have a fitted effect of over 55% in size
NS1 function inh: inhibitors of influenza NS1 protein function. AID 2326. Potency, µM (series often up to 46.1 µM), for the others: at the top dose activity, positive = more growth. 0.4% of 270,000 active; calls by dose curve; note: actives are rising curves; nearly all actives have a fitted effect of over 50% in size
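Recovery from NS1-induced slow growth read by OD600 in budding yeast switched to galactose assay medium (pH 6.0, -URA) at 1:100 dilution. Compound 23 nl per well; the matching strain lacking NS1 serves as control.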
Pf growth 96h: P. falciparum growth inhibition at 96 hour, primary screen for plastid delayed-death inhibitors; Potency, µM (titrated, usually from 28.7 µM), without a hit: at the top dose activity change, negative = inhibition, actives largely listed as inhibitors; 6.9% of 320,000 active; P. falciparum luciferase reporter growth, 96 h; AID 504834; note: % is set by controls: 0 for no effect and ±100 for the full control effect
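Two-generation exposure (96 h) targets delayed-death phenotype. Reporter parasites carrying integrated firefly luciferase, in red cells at 2% hematocrit and 0.05% parasitemia final, kept at 37 C, 5% CO2; luminescence loss indicates inhibition.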
* marks the source's active call; other numbers are inactive results; [ ] = remark or other dose. Sampled rows, rich in hits. Any-hit rate of the full collection: about 10%. Unless noted, calls come from the whole dose curve; as a rule, active = well fitted inhibition curve with a large enough effect; inconclusive = small, poorly fitted or top-dose-only effect, or another doubt; inactive = no such curve, though single readings can be large or run the other way. Potency is the fitted concentration of half-maximal effect.

`COc1ccc(C2=NN(C(=O)CCCC(=O)O)C(c3cn(-c4ccccc4)nc3-c3ccccc3)C2)cc1` (configuration not stated) gave Pf growth 48h -3%, SARS PLpro yeast 1%, NS1 function inh 1% and Pf growth 96h 29%.
CC(C)C[C@@]12C(=O)N(c3cccc(Cl)c3)C(=O)N1[C@H](c1ccc(Cl)cc1)[C@@H]1C(=O)N(C3CCCCC3)C(=O)[C@@H]12 was read as Pf growth 48h inconclusive, SARS PLpro yeast -8% and Pf growth 96h 64%.
Screening CC1CCCN(C(=O)c2ccc3c(=O)n(Cc4ccc5c(c4)OCO5)c(=S)[nH]c3c2)C1 (configuration not stated) returned Pf growth 48h -29%, SARS PLpro yeast 4%, NS1 function inh 12% and Pf growth 96h 7.4µM*.
`COc1ccc(N(CC(=O)N2CCC(C(N)=O)CC2)S(=O)(=O)c2ccccc2)cc1` gave Pf growth 48h 3%, SARS PLpro yeast -1%, NS1 function inh 2% and Pf growth 96h -26%.
Cc1oc(-c2cccc(F)c2)nc1CN1CCCCC1CCc1ccccn1 (configuration not stated) was read as Pf growth 48h 13µM*, SARS PLpro yeast -1%, NS1 function inh 3% and Pf growth 96h inconclusive.
For CCOC(=O)c1c(C)[nH]c(C)c1C(=O)CN1C(=O)NC2(CCC(C)CC2)C1=O (configuration not stated) the results were Pf growth 48h inconclusive, SARS PLpro yeast 4% and NS1 function inh -1%.
For CCOc1cc(C(=O)NC(C)C2CCCO2)cc(OCC)c1OCC (configuration not stated) the results were Pf growth 48h 41%[1.15 µM], SARS PLpro yeast 0%, NS1 function inh 0% and Pf growth 96h 12µM*.
For COc1ccc2[nH]c(C)c(CCNCc3cc(OC)c(OC)c(OC)c3)c2c1 the results were Pf growth 48h inconclusive, SARS PLpro yeast 1% and Pf growth 96h 52%.
CSc1nc(NCc2ccccc2)c2c3c(sc2n1)CN(C)CC3 was read as Pf growth 48h 13µM*, SARS PLpro yeast -8%, NS1 function inh -16% and Pf growth 96h inconclusive.
`CCn1cc(CN2CCC(n3nccc3NC(=O)Cc3ccccc3)CC2)cn1` gave Pf growth 48h -8%, SARS PLpro yeast -4%, NS1 function inh 4% and Pf growth 96h 10µM*.
Screening Cc1ccc(Nc2nnc(SCc3cc(=O)n4ccsc4n3)s2)c(C)c1 returned Pf growth 48h 6.6µM*, SARS PLpro yeast -3%, NS1 function inh -1% and Pf growth 96h 4.7µM*.
CCN1CCN(c2ccc(N)cc2C)CC1 was read as Pf growth 48h inconclusive, SARS PLpro yeast 1%, NS1 function inh -4% and Pf growth 96h inconclusive.
Screening Cc1ccc(C(OCC(C)(C)C[N+](C)(C)C)c2ccccc2)cc1 (configuration not stated) returned Pf growth 48h 1.3µM*, SARS PLpro yeast 2% and Pf growth 96h inconclusive.
For COc1ccc(-c2nc(CN3CCCCC3c3cccnc3)c(C)o2)c(F)c1 (configuration not stated) the results were Pf growth 48h 9.3µM*, SARS PLpro yeast -1%, NS1 function inh 4% and Pf growth 96h inconclusive.
`CC(C)c1ccc(S(=O)(=O)N2CCN(C(C)C(=O)Nc3ccccc3-c3ccccc3)CC2)cc1` (configuration not stated) gave Pf growth 48h 9.3µM*, SARS PLpro yeast 3%, NS1 function inh inconclusive and Pf growth 96h 5.2µM*.
`COc1ccc(-c2cc(C(=O)N3CCCCCC3)c3cc(C)ccc3n2)cc1` gave Pf growth 48h inconclusive, SARS PLpro yeast -7%, NS1 function inh -64% and Pf growth 96h 13µM*.
Oc1cccc2ccc(SSc3ccc4cccc(O)c4n3)nc12 was read as NS1 function inh -41%.
For Cc1ccc(CNCc2cc(Cl)ccc2O)cc1 the results were Pf growth 48h 2.9µM*, SARS PLpro yeast 3% and Pf growth 96h 7.4µM*.
For Cc1cccc(C)c1NC(=O)CCCSc1nnc(-c2ccc(F)cc2)n1-c1ccccc1 the results were Pf growth 48h -14%, SARS PLpro yeast 11%, NS1 function inh -7% and Pf growth 96h 12µM*.
For CC12CCC(=O)N1C(C(=O)Nc1ccccc1N1CCCCC1)CS2 (configuration not stated) the results were Pf growth 48h 10µM*, SARS PLpro yeast -2% and Pf growth 96h inconclusive.
For O=C(c1cccs1)N1CCCC(c2nc3c(nnn3Cc3c(Cl)cccc3Cl)c(=O)[nH]2)C1 (configuration not stated) the results were Pf growth 48h 13µM*, SARS PLpro yeast 1%, NS1 function inh -6% and Pf growth 96h inconclusive.
`CCOc1ccc(N(Cc2cc3cc(OC)ccc3[nH]c2=O)S(C)(=O)=O)cc1` gave Pf growth 48h -2%, SARS PLpro yeast 14%, NS1 function inh -19% and Pf growth 96h 1%.
`O=C1CC(C(=O)Nc2ccccc2)C2(CCCC2)O1` (configuration not stated) gave Pf growth 48h 6%, SARS PLpro yeast 0%, NS1 function inh -6% and Pf growth 96h 11%.
Screening CC(C)(C)c1ccc(S(=O)(=O)N2CCN(CC(=O)NC(=O)NC3CCCCC3)CC2)cc1 returned Pf growth 48h -21%, SARS PLpro yeast -1% and Pf growth 96h 2.9µM*.
`CCOC(=O)Cc1c(C)nc2c(-c3ccc(Cl)cc3)c(C)nn2c1C` gave Pf growth 48h inconclusive, SARS PLpro yeast -1%, NS1 function inh 0% and Pf growth 96h 4%.
For CCCCc1cc(=O)oc2cc(C)cc(OCC(=O)Nc3ccccn3)c12 the results were Pf growth 48h 4.1µM*, SARS PLpro yeast -8%, NS1 function inh -11% and Pf growth 96h inconclusive.
Screening Cc1nc2ncnn2c(N2CCN(C(c3ccccc3)c3ccccc3)CC2)c1C returned Pf growth 48h inconclusive, NS1 function inh -134% and Pf growth 96h 0.37µM*.
`Cc1cc2c(c(=O)o1)C1O[C@](c3ccsc3)(Cc3ccccc31)O2` gave Pf growth 48h 1.9µM*, SARS PLpro yeast 4%[6.58 µM], NS1 function inh inconclusive and Pf growth 96h inconclusive.
Screening COC1=C(OC)C(=O)C(CCCCCCCCCCO)=C(C)C1=O returned Pf growth 48h inconclusive, SARS PLpro yeast -17% and Pf growth 96h 6µM*.
For COc1cc2c(c(OC)c1OC)-c1ccc(O)c(=O)cc1[C@@H](NC(C)=O)CC2 the results were SARS PLpro yeast -4%.
`CC(NS(=O)(=O)c1ccc(Br)cc1)C(c1cccs1)N1CCN(C)CC1` (configuration not stated) gave Pf growth 48h -21%, SARS PLpro yeast 5%, NS1 function inh -7% and Pf growth 96h inconclusive.
Screening O=C(O)CCN1C(=O)c2ccc(NC(=O)COc3ccccc3)cc2C1=O returned Pf growth 48h 43%, SARS PLpro yeast 0%, NS1 function inh -4% and Pf growth 96h 9%.
For CCN(CC)CC(=O)Nc1sc(C)c(C)c1C(=O)c1ccc(C)cc1 the results were Pf growth 48h inconclusive, SARS PLpro yeast -1%, NS1 function inh -3% and Pf growth 96h 11%.

Source: PubChem BioAssay (National Center for Advancing Translational Sciences (NCATS))
